The results in this text go back to paper PMC4336329 (PLoS ONE, 2015).

Molecules are shown by their SMILES. About 2,200 (0.71%) of roughly 310,000 compounds showed an effect of 50% or more. Effects have a minus sign here. This is one part of a sample in which strong results are shown more often than they occur.

For this assay, the target named is human ether-à-go-go-related gene (hERG) potassium channel (human, UniProt Q12809). The assay is described as follows: primary screen, population patch clamp on CHO cells stably expressing hERG; higher = less effect of the substance.
Sequence of human ether-à-go-go-related gene (hERG) potassium channel (Q12809 whole entry, looked up): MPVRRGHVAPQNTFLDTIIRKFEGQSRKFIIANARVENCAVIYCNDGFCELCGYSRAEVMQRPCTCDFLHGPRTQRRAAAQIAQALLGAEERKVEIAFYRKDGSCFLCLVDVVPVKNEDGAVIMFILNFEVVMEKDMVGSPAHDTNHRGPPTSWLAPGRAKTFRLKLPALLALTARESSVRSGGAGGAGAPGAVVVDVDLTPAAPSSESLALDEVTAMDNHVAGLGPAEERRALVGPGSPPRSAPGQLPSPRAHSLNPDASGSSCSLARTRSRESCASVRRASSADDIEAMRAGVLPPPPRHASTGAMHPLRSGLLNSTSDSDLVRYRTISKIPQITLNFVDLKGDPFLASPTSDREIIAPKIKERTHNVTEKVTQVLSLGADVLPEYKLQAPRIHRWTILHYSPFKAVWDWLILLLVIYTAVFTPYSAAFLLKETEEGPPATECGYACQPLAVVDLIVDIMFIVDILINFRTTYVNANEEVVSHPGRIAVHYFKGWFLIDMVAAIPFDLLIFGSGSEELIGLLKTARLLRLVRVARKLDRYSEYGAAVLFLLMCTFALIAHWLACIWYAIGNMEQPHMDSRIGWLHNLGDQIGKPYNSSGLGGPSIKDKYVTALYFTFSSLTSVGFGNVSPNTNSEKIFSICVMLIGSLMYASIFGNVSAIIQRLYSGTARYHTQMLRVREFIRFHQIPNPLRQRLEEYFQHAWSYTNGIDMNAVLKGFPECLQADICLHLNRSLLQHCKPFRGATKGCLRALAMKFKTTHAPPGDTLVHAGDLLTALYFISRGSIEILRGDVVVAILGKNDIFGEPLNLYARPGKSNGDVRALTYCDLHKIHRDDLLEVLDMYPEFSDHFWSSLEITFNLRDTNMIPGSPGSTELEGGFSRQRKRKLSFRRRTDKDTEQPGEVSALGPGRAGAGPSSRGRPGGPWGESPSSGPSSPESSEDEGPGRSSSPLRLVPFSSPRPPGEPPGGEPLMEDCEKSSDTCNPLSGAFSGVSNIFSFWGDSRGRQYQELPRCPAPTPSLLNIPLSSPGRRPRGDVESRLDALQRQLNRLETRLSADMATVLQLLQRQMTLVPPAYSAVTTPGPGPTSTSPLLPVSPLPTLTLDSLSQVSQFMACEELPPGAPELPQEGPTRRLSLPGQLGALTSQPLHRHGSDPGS
With `CSCC[C@H](NC(=O)c1ccc(Cl)c(S(=O)(=O)N2CCCC2)c1)c1nc2ccccc2[nH]1`, the “hERG current change (%, negative = inhibition) at 1uM” value worked out at -1.71%.

Take `O=C(c1cccn2c(=O)c3ccccc3nc12)N1CCN(Cc2ccc3c(c2)OCO3)CC1`: the “hERG current change (%, negative = inhibition) at 1uM” value is -54.4%.

Take `CCOC(=O)C1(CCOc2ccccc2)CCN(Cc2cccs2)CC1`: the “hERG current change (%, negative = inhibition) at 1uM” value was -32.6%.

Turning to `COc1ccc(CN2CCN(Cc3cc(=O)oc4cc(C)ccc34)CC2)c(OC)c1OC`, the “hERG current change (%, negative = inhibition) at 1uM” value is on record as -87.6%.

Turning to `Cc1ccc(NC(=O)c2cc(N3C(=O)CCC3=O)ccc2N2CCOCC2)cc1`, the “hERG current change (%, negative = inhibition) at 1uM” value is listed as 5.52%.

For `CN(C)c1ccc(/C=C(/NC(=O)c2ccccc2)C(=O)NCCN2CCOCC2)cc1`, the “hERG current change (%, negative = inhibition) at 1uM” value is listed as 16.1%.

Consider `CCOC(=O)C1(CCOc2ccccc2)CCN(Cc2cccc(-n3cccn3)c2)CC1`, for which the “hERG current change (%, negative = inhibition) at 1uM” value is on record as -68.5%.

As for `CCCCOC(=O)c1ccc(NC(=O)/C=C/c2cccs2)cc1`, the “hERG current change (%, negative = inhibition) at 1uM” value is 1.76%.

With `Cc1ccc(C(=O)NCCN2C3=NC[C@H](Cc4ccc(O)cc4)N3C[C@H]2Cc2ccc(O)cc2)cc1Br`, the “hERG current change (%, negative = inhibition) at 1uM” value is reported as -9.94%.

`COc1ccccc1N1CCN(CCCCCCOc2ccc(F)cc2)CC1`: the “hERG current change (%, negative = inhibition) at 1uM” value was found to be -7.53%.

In the case of `O=C(OCc1cccnc1)C1=Cc2ccccc2OC1`, the “hERG current change (%, negative = inhibition) at 1uM” value is -73%.

Regarding `Cc1ccc(OCc2nnc(NC(=O)c3ccco3)s2)c(C)c1`, the “hERG current change (%, negative = inhibition) at 1uM” value amounted to 17.8%.

As to `Cc1ccc(N2CC(C(=O)Nc3ccccc3C(=O)NC3CCCCC3)CC2=O)cc1` (centres unmarked), the “hERG current change (%, negative = inhibition) at 1uM” value worked out at 5.42%.

As for `COc1ccc(NC(=O)c2cc([N+](=O)[O-])ccc2N2CCN(C)CC2)cc1`, the “hERG current change (%, negative = inhibition) at 1uM” value is on record as -15.5%.

With `CCn1ncc(NC(=S)NCCc2ccccc2)c1C(N)=O`, the “hERG current change (%, negative = inhibition) at 1uM” value amounted to 2.4%.

On to `Cc1cc(Nc2cccc([N+](=O)[O-])c2)c2ccccc2n1`, for which the “hERG current change (%, negative = inhibition) at 1uM” value was determined as -36.7%.

Turning to `CN1CCN(c2ccc([N+](=O)[O-])cc2NC(=O)c2cccs2)CC1`, the “hERG current change (%, negative = inhibition) at 1uM” value is -14.2%.

`CCN(C(=O)c1cc2c(=O)n3cccc(C)c3nc2n1CCCOC)C1CCCCC1`: the “hERG current change (%, negative = inhibition) at 1uM” value stood at 4.12%.

On to `Cc1ccc(N2NC(=O)/C(=C\c3cc4c(cc3[N+](=O)[O-])OCO4)C2=O)cc1C`, for which the “hERG current change (%, negative = inhibition) at 1uM” value was 0.881%.

For `COc1ccc(CCN2C(=O)CSC2=S)cc1OC`, the “hERG current change (%, negative = inhibition) at 1uM” value came to 11.5%.

As for `Cc1cccn2c(=O)c3cc(C#N)c(=NC(=O)c4cccs4)n(CC(C)C)c3nc12`, the “hERG current change (%, negative = inhibition) at 1uM” value is listed as 7.98%.

Take `O=C(c1ccc2c(c1)OCO2)C1CCCN(Cc2ccc(F)c(F)c2)C1` (centres unmarked): the “hERG current change (%, negative = inhibition) at 1uM” value worked out at 5.03%.

Consider `COC(=O)c1cc(S(=O)(=O)Nc2cccc(S(N)(=O)=O)c2)oc1C`, for which the “hERG current change (%, negative = inhibition) at 1uM” value was 8.79%.

`O=C(NCCc1ccc(Cl)cc1)c1cccnc1`: the “hERG current change (%, negative = inhibition) at 1uM” value worked out at 9.38%.

As for `Cc1ccc(NC(=S)N2CCN(c3ccccn3)CC2)c(C)c1`, the “hERG current change (%, negative = inhibition) at 1uM” value worked out at 12.7%.

In the case of `COC(=O)/C=c1/s/c(=C(\C#N)C(=O)NCc2ccco2)n(-c2ccccc2)c1=O`, the “hERG current change (%, negative = inhibition) at 1uM” value is reported as 14.8%.

For `Cc1cc(C)c(S(=O)(=O)NCc2ccncc2)c(C)c1`, the “hERG current change (%, negative = inhibition) at 1uM” value was found to be 5.64%.

On to `Cc1cc(C(=O)N/N=C/c2cccc(Cl)c2Cl)no1`, for which the “hERG current change (%, negative = inhibition) at 1uM” value came out at 3.36%.

In the case of `COc1ccc(C2CC(=O)n3c(nc4ccccc43)S2)cc1OC` (centres unmarked), the “hERG current change (%, negative = inhibition) at 1uM” value was 12.9%.

Turning to `CCOC(=O)C1(CCOc2ccccc2)CCN(C(=O)CCSC)CC1`, the “hERG current change (%, negative = inhibition) at 1uM” value is on record as -11.3%.

With `OC(COc1ccc(F)cc1Cl)CN1CCc2ccccc2C1` (centres unmarked), the “hERG current change (%, negative = inhibition) at 1uM” value was found to be -10.6%.

On to `CSc1nn(-c2ccc(C(=O)OC(C(=O)NC(N)=O)C(C)C)cc2)c(=S)s1` (centres unmarked), for which the “hERG current change (%, negative = inhibition) at 1uM” value was 9.82%.

On to `CCOC(=O)c1c(NC(=S)Nc2ccc(Cl)cc2)sc2c1CCN(C)C2`, for which the “hERG current change (%, negative = inhibition) at 1uM” value is -57.4%.

Regarding `O=C(NCc1ccco1)C(=O)NCC1OCCCN1S(=O)(=O)c1ccc(F)cc1` (centres unmarked), the “hERG current change (%, negative = inhibition) at 1uM” value is recorded as 10%.

With `Cc1ccc(-c2csc(N(CCCN(C)C)C(=O)c3ccco3)n2)cc1.Cl`, the “hERG current change (%, negative = inhibition) at 1uM” value is listed as -36.6%.

For `CNC(=O)c1cc2cc(OC)ccc2oc1=O`, the “hERG current change (%, negative = inhibition) at 1uM” value worked out at -4.3%.

For `Cc1nnc(NC(=O)c2c(F)c(F)c(F)c(F)c2F)s1`, the “hERG current change (%, negative = inhibition) at 1uM” value was 15.5%.

On to `CC(=O)Oc1ccc(/C(C)=N/N2CCN(Cc3ccc(C)cc3)CC2)cc1`, for which the “hERG current change (%, negative = inhibition) at 1uM” value is given as -69.8%.

Consider `Cc1ccc(OCc2cc(C(=O)NCC(C)(C)N3CCOCC3)no2)cc1C`, for which the “hERG current change (%, negative = inhibition) at 1uM” value turned out to be 4.83%.

As for `Cc1ccccc1CN1CCN(CC(=O)NCCCN2CCN(c3ccc(F)cc3)CC2)C1=O`, the “hERG current change (%, negative = inhibition) at 1uM” value is reported as -52%.

`O=C(NCC1CCCO1)c1ccc(S(=O)(=O)Nc2ccccc2F)cc1` (centres unmarked): the “hERG current change (%, negative = inhibition) at 1uM” value stood at 7.53%.

On to `CCOC(=O)c1cc2c(=O)n3cccc(C)c3nc2n(CCCOC)c1=NC(=O)c1cccnc1`, for which the “hERG current change (%, negative = inhibition) at 1uM” value was -65.4%.

Take `Cl.OC(CN1C2=NCCN2c2ccccc21)c1ccccc1` (centres unmarked): the “hERG current change (%, negative = inhibition) at 1uM” value was found to be -5.32%.

With `O=C(N/C(=C\c1cccs1)C(=O)N1CCCCCC1)c1ccccc1`, the “hERG current change (%, negative = inhibition) at 1uM” value came out at 1.61%.
